We go through 39 compounds from PubChem BioAssay (NCATS).

Molecules are shown by their SMILES. Results filed as inconclusive are left out. Where a call stands in place of a potency, no number is given. Active and inactive are the calls of the source. Calls follow the shape of the full dose curve; tested in HEK293 reporter line.

A short description of this experiment: qHTS for Inhibitors of the Functional Ribonucleoprotein Complex (vRNP) of Lassa (LASV) Arenavirus: LASV Primary Screen - GLuc reporter signal (AID 1347082). Also: nearly all actives have a fitted effect of over 60% in size. The note with it: LASV minigenome vRNP, Gaussia luciferase reporter; series mostly up to 57.5 µM. A general note: Quantitative high-throughput screening tests each substance at several concentrations.
On to `CCCCCC1Nc2cc(C(F)(F)F)c(S(N)(=O)=O)cc2S(=O)(=O)N1` (centres undefined), for which the Potency result is “inactive”.
To `CCCCN1CCCC[C@H]1C(=O)Nc1c(C)cccc1C` belongs “inactive”.
As for `CCC1Nc2cc(Cl)c(S(N)(=O)=O)cc2S(=O)(=O)N1` (centres undefined), the entry is “inactive”.
With `CCCCCCCCNC(C)C(O)c1ccc(SC(C)C)cc1` (centres undefined), the Potency entry is “inactive”.
For `CCOCC(O)COc1ccc(NC(=O)CC[S+](C)C)cc1` (centres undefined), the Potency result is “inactive”.
To `Cl/C(=C\n1cncn1)c1ccc(Cl)cc1Cl` belongs “inactive”; to `CCOC(=O)[C@H](CCc1ccccc1)N[C@H]1CCc2ccccc2N(CC(=O)O)C1=O`, “inactive”; to `Nc1ccc(S(=O)(=O)Nc2cnc3ccccc3n2)cc1`, “inactive”.
As for `CN1C[C@H](C(=O)N[C@]2(C)O[C@@]3(O)[C@@H]4CCCN4C(=O)[C@H](Cc4ccccc4)N3C2=O)C[C@@H]2c3cccc4[nH]cc(c34)C[C@H]21`, the entry is “inactive”.
To `Cc1cccc(N(C)C(=S)Oc2ccc3ccccc3c2)c1` belongs “inactive”; to `NS(=O)(=O)c1ccc(N2CCCCS2(=O)=O)cc1`, “inactive”; to `C[C@H](N)[C@H](O)c1cccc(O)c1`, “inactive”.
For the compound `COc1cc2c(cc1OC)-c1cc(=Nc3c(C)cc(C)cc3C)n(C)c(=O)n1CC2`, the Potency result was “inactive”.
To `CCN(CC)CCOCCOC(=O)C1(c2ccccc2)CCCC1` belongs “inactive”; to `CC1(c2ccccc2)OC(C(=O)O)=CC1=O` (centres undefined), “inactive”.
Consider `COc1ccc(S(=O)(=O)N2c3ccc(Cl)cc3[C@@](O)(c3ccccc3Cl)[C@H]2C(=O)N2CCC[C@@H]2C(N)=O)cc1OC`, for which the Potency entry is “inactive”.
To `CN(C)CCN(Cc1cccs1)c1ccccn1` belongs “inactive”; to `CC(Oc1c(Cl)cccc1Cl)C1=NCCN1` (centres undefined), “inactive”.
To `COc1cccc(CCc2ccccc2OCC(CN(C)C)OC(=O)CCC(=O)O)c1` (centres undefined) belongs “inactive”.
As for `CCOC(=O)NNc1nncc2ccccc12`, the entry is “inactive”; as for `CCCC(=O)O[C@]1(C(=O)CCl)[C@@H](C)C[C@H]2[C@@H]3CCC4=CC(=O)C=C[C@]4(C)[C@@]3(F)C(=O)C[C@@]21C`, “inactive”.
`CN(C)C(=O)Nc1ccc(Cl)c(Cl)c1`: the Potency entry is “inactive”.
As for `CC(=O)Oc1ccc(C2(c3ccc(OC(C)=O)cc3)C(=O)Nc3ccccc32)cc1`, the entry is “inactive”; as for `C=CCCCCCCCCC(=O)O`, “inactive”; as for `COC(=O)C1=C(C)NC(C)=C(C(=O)OC(C)(C)CN(C)CCC(c2ccccc2)c2ccccc2)C1c1cccc([N+](=O)[O-])c1` (centres undefined), “inactive”.
Take `CCN(CC)CC1CCCCN1CC(=O)N1c2ccccc2C(=O)Nc2cccnc21` (centres undefined): the Potency entry was “inactive”.
As for `OC[C@@H](O)[C@H](O)[C@H](O)[C@@H](O)CO`, the entry is “inactive”.
To `CCOc1ccc(C(=O)OCCN(CC)CC)cc1` belongs “inactive”; to `Cc1cc(O)c(C)c(C)c1O`, “inactive”.
As for `CCCc1nc(C)c2c(=O)[nH]c(-c3cc(S(=O)(=O)N4CCN(CC)CC4)ccc3OCC)nn12`, the entry is “inactive”; as for `C[N+](C)(C)CCCCCCCCCC[N+](C)(C)C`, “inactive”.
With `CN(C)C(=O)Oc1cccc([N+](C)(C)C)c1`, the Potency result is “inactive”.
As for `CN1CCN(C2=Nc3ccccc3Sc3ccc(Cl)cc32)CC1`, the entry is “inactive”.
To `O=Cc1ccccc1C=O` belongs “inactive”; to `C#C[C@]1(O)CC[C@H]2[C@@H]3CCC4=CC(=O)CC[C@@H]4[C@H]3CC[C@@]21C`, “inactive”; to `O=C(CCCCCCCCC#CI)Oc1ccccc1`, “inactive”.
As for `O=C(OCC(O)CO)c1ccccc1Nc1ccnc2c(C(F)(F)F)cccc12` (centres undefined), the entry is “inactive”.
In the case of `CC(O)Cn1cnc2c1c(=O)n(C)c(=O)n2C` (centres undefined), the Potency entry was “inactive”.
As for `O=C(O)CCC(=O)Nc1ccc(S(=O)(=O)Nc2nccs2)cc1`, the entry is “inactive”.
